Results filed as inconclusive are left out. Values without a mark were called inactive. Activity calls are given as the source filed them. Calls follow the shape of the dose curve; as a rule, active = well fitted activation curve with a large enough effect; inconclusive = small, poorly fitted or top-dose-only effect; inactive = flat fitted curve, though single readings scatter.

A short description of the assay: Parental Cell Counter Screen for Stat Signaling Pathway Assay. To be noted: ME-180 (cervical carcinoma) parental cells, blue fluorescence artefact counter-screen; series mostly up to 38.3 µM; activity (fluorescence increase): at the top concentration. From the text: NIH Molecular Libraries Screening Centers Network [MLSCN] NIH Chemical Genomics Center [NCGC] MLSCN Grant: None NCGC Assay Overview: This assay is a counter screen for the Stat signaling pathway assay (PubChem AID 446). The Stat assay is cell-based and measures Interleukin 6 (IL-6) mediated modulation of a beta-lactamase reporter gene controlled by a STAT inducible element (SIE-bla cells, Invitrogen). IL-6 is a cytokine that signals via the JAK/STAT pathway and is implicated in cancer and inflammation. […] Compounds active in the parental ME-180 cells are likely fluorescent.
NCGC Assay Protocol Summary: Cells were trypsinized, washed in assay medium (AM, OPTI MEM with 0.5% fetal bovine serum, 0.1 mM nonessential amino acids, 1 mM sodium pyruvate, 10mM HEPES pH 7.3, 100U/ml penicillin, and 100 ug/ml streptomycin) and suspended at […] in AM. Approximately 2500 cells in 5 uL/well was dispensed into 1536-well plates and the cells were incubated overnight at 37 C. 23 nL of compound were delivered by a pin tool and 1 uL of IL-6 (40 pM final concentration in AM) was added. After plates were incubated at 37 C for 5 hrs, 1uL of detector mix (LiveBLAzerTM, Invitrogen) was added, the plates incubated at room temperature for 2.5 hrs, and fluorescence intensity at 460 and 530 nm emissions was measured at 405 nm excitation by an Envision (Perkin Elmer).
For orientation: The purpose of a counterscreen is to sort out artefacts and off-target activity.
On to `COC(=O)C(O)(c1ccc(NC(=O)c2ccco2)c(OC)c1)C(F)(F)F` (stereo not given), for which the Potency was 0.0063 µM (active).
Turning to `COc1ccc2c3c([nH]c2c1)C(C)=NCC3`, the Potency is 12.6 µM (active).
For `CN(N=O)c1ccc(O)c(O)c1`, the “activity (fluorescence increase)” value was 11.3%.
Regarding `CCn1cnc2c(Nc3cccc(Cl)c3)nc(N[C@@H]3CCCC[C@H]3N)nc21`, the “activity (fluorescence increase)” value was 13.2%.
Same read-out and setting: the value for `CC[C@]1(O)C(=O)OCc2c1cc1n(c2=O)Cc2cc3ccccc3nc2-1` was 9.35%; that for `c1ccc2c(c1)[I+]c1ccccc1-2` was 26.2%.
`COC1=C(C)C(=O)c2c(c(COC(N)=O)c3n2C[C@@H]2[C@@H]3N2C)C1=O` (stereo not given in full): the Potency was 12.6 µM (active).
For the molecule `COc1cccc2c1C(=O)c1c(O)c3c(c(O)c1C2=O)C[C@](O)(/C(C)=N\O)C[C@@H]3O[C@H]1C[C@H](N)[C@@H](O)[C@H](C)O1`, the “activity (fluorescence increase)” value is 4.72%.
`O=c1ccc2cc(O[C@H]3O[C@@H](CO)[C@@H](O)[C@@H](O)[C@@H]3O)c(O)cc2o1`: the Potency was 15.8 µM (active).
Turning to `Cc1c2ccncc2c(C)c2c1[nH]c1ccccc12`, the Potency was 15.8 µM (active).

The values are drawn from PubChem BioAssay AID934 (National Center for Advancing Translational Sciences (NCATS), 2007).
